Data reported in PubChem BioAssay AID1159580 (chemical genetic matrix, 2015).
“And” between values parts separate entries of the source, which are not always exact repeats. Identical values can stand only once. Out of some 5,500 compounds screened, about 2,000 (36%) were called active. About 18% were inconclusive and are not listed. No stated cut-off is given here; in the data, active means normalized growth mostly below about 0.91 (no sharp cut-off); inconclusive means no clear call, values can overlap the other calls; inactive means mostly above about 0.92. The list shows a part of the results.

Test: chemical genetic growth profiling, strain panel (AID 1159580);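 further: tested at 20 µM; growth read once vehicle control cultures reached saturation at 30 °C; 1 = growth at the plate median or of vehicle wells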
Settings: S. cerevisiae deletion strains, growth OD

Measured: normalized growth

CCc1cccc2c3c([nH]c12)C(CC)(CC(=O)O)OCC3 (stereo not given)
inactive: locus YAL013W, strain DEP1, stronger effect = lower value 1.01 and 1.02 | locus YAL021C, strain ccr4, stronger effect = lower value 1.01 | locus YAL026C, strain drs2, stronger effect = lower value 0.983 | locus YAL030W, strain snc1, stronger effect = lower value 1 | locus YAL040C, strain CLN3, stronger effect = lower value 0.976 | locus YBL061C, strain skt5, stronger effect = lower value 0.979 | locus YBR009C, strain hhf1, stronger effect = lower value 1 | locus YBR021W, strain FUR4, stronger effect = lower value 1.01 | locus YBR023C, strain chs3, stronger effect = lower value 0.968 | locus YBR171W, strain sec66, stronger effect = lower value 0.959 | locus YBR229C, strain ROT2, stronger effect = lower value 1.01 | locus YBR231C, strain swc5, stronger effect = lower value 0.989 | locus YBR279W, strain paf1, stronger effect = lower value 0.987 | locus YCL011C, strain gbp2, stronger effect = lower value 1 | locus YCL016C, strain dcc1, stronger effect = lower value 1 | locus YCL029C, strain bik1, stronger effect = lower value 1.01 | locus YCL061C, strain MRC1 (second series), stronger effect = lower value 0.995 | locus YCL069W, strain vba3, stronger effect = lower value 0.976 | locus YCR088W, strain abp1, stronger effect = lower value 0.983 | locus YDL005C, strain med2, stronger effect = lower value 0.971 | locus YDL035C, strain GPR1, stronger effect = lower value 1 | locus YDL040C, strain nat1, stronger effect = lower value 0.976 | locus YDL074C, strain BRE1, stronger effect = lower value 1.02 | locus YDL101C, strain DUN1, stronger effect = lower value 1.02 | locus YDL134C, strain PPH21, stronger effect = lower value 1.01 | locus YDL185W, strain tfp1, stronger effect = lower value 1.01 | locus YDL192W, strain arf1, stronger effect = lower value 1.01 | locus YDR001C, strain nth1, stronger effect = lower value 0.966 | locus YDR069C, strain doa4, stronger effect = lower value 0.976 | locus YDR101C, strain arx1, stronger effect = lower value 1 | locus YDR137W, strain rgp1, stronger effect = lower value 0.964 | locus YDR150W, strain NUM1, stronger effect = lower value 1 and 0.999 | locus YDR159W, strain sac3, stronger effect = lower value 0.976 | locus YDR162C, strain NBP2, stronger effect = lower value 1.01 | locus YDR195W, strain ref2 0.896 | locus YDR297W, strain sur2, stronger effect = lower value 0.985 | locus YDR318W, strain mcm21, stronger effect = lower value 1.02 | locus YDR334W, strain swr1, stronger effect = lower value 0.951 | locus YDR335W, strain msn5, stronger effect = lower value 0.968 | locus YDR363W, strain ESC2, stronger effect = lower value 1.05 | locus YDR388W, stronger effect = lower value 1.01 | locus YDR392W, strain spt3, stronger effect = lower value 1.03 | locus YDR502C, strain sam2, stronger effect = lower value 0.986 | locus YEL003W, strain gim4, stronger effect = lower value 0.964 | locus YEL037C, strain rad23, stronger effect = lower value 0.968 | locus YEL061C, strain CIN8 (second series), stronger effect = lower value 0.965 | locus YEL061C, strain CIN8, stronger effect = lower value 1 | locus YER002W, strain NOP16, stronger effect = lower value 0.979 | locus YER015W, strain faa2, stronger effect = lower value 0.973 | locus YER016W, strain bim1, stronger effect = lower value 0.984 | locus YER110C, stronger effect = lower value 1 | locus YER111C, strain swi4, stronger effect = lower value 0.968 | locus YER155C, strain BEM2 (second series), stronger effect = lower value 0.979 | locus YER155C, strain BEM2, stronger effect = lower value 1.01 | locus YER167W, strain BCK2, stronger effect = lower value 1.01 | locus YFR010W, strain ubp6, stronger effect = lower value 0.984 | locus YGL078C, strain dbp3, stronger effect = lower value 0.99 | locus YGL086W, strain mad1, stronger effect = lower value 1.01 | locus YGL167C, strain pmr1, stronger effect = lower value 0.957 | locus YGL173C, strain kem1, stronger effect = lower value 0.993 | locus YGL227W, strain vid30, stronger effect = lower value 0.987 | locus YGL240W, strain doc1, stronger effect = lower value 0.982 | locus YGL248W, strain PDE1, stronger effect = lower value 1.01 | locus YGL253W, strain hxk2, stronger effect = lower value 0.98 | locus YGR078C, strain PAC10, stronger effect = lower value 1.02 | locus YGR135W, strain pre9, stronger effect = lower value 1 | locus YGR229C, strain SMI1, stronger effect = lower value 0.995 | locus YGR252W, strain gcn5, stronger effect = lower value 1 | locus YHR013C, strain ard1, stronger effect = lower value 0.985 | locus YHR027C, strain rpn1, stronger effect = lower value 0.997 | locus YHR030C, strain SLT2, stronger effect = lower value 1.01 and 0.971 | locus YHR079C, strain IRE1 (second series), stronger effect = lower value 1.01 | locus YHR079C, strain IRE1, stronger effect = lower value 0.965 | locus YHR094C, strain hxt1, stronger effect = lower value 1.01 | locus YHR129C, strain ARP1, stronger effect = lower value 1.01 | locus YHR142W, strain chs7, stronger effect = lower value 0.986 | locus YHR200W, strain rpn10, stronger effect = lower value 1 | locus YIL066C, strain RNR3, stronger effect = lower value 1.01 | locus YIL073C, strain SPO22, stronger effect = lower value 1.02 | locus YIL125W, strain kgd1, stronger effect = lower value 0.992 | locus YIR030C, strain dcg1, stronger effect = lower value 0.997 | locus YJL092W, strain hpr5, stronger effect = lower value 0.982 | locus YJL095W, strain BCK1 (second series), stronger effect = lower value 0.987 | locus YJL095W, strain BCK1, stronger effect = lower value 1.05 and 0.971 | locus YJL115W, strain asf1, stronger effect = lower value 0.98 | locus YJL129C, strain trk1, stronger effect = lower value 0.934 | locus YJL134W, strain LCB3, stronger effect = lower value 1.01 | locus YJL154C, strain vps35, stronger effect = lower value 0.981 | locus YJL164C, strain tpk1, stronger effect = lower value 1.01 | locus YJL166W, strain qcr8, stronger effect = lower value 0.984 | locus YJL168C, strain set2, stronger effect = lower value 1 | locus YJL187C, strain SWE1 (second series), stronger effect = lower value 1.03 | locus YJR043C, strain POL32, stronger effect = lower value 1.01 | locus YJR066W, strain TOR1, stronger effect = lower value 0.916 | locus YJR075W, strain HOC1, stronger effect = lower value 1.02
